Only some compounds are listed: those with a hit (about 1.5% of all), similar ones and a draw of the others.
GLD-1 TGE inh = GLD-1-TGE RNA interaction inhibition (C. elegans). purified GLD-1 + fluorescein TGE RNA, fluorescence polarization. Q17339. inhibition, % at 5.96 µM. hit rate 0.44% among 320,000;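 active = percent inhibition above a per-plate cutoff, the plate mean of test compounds plus 3 SD, cut at about 30% in these data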
IDE inh = cellular human IDE inhibition. P14735. HEK cells, FAbetaB cleavage, fluorescence polarization. inhibition, % at 5.59 µM. hit rate 0.41% among 320,000. AID 434962;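 active = percent inhibition above the average of all tested compounds plus 3 SD, set per screening campaign, cut at about 16% in these data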;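 also: IDE supplied by intact live HEK cells; FP after avidin binding of uncleaved biotin substrate so inhibition keeps polarization high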
IDE act = boosts human insulin-degrading enzyme activity in HEK cells; AID 493087; hit rate 0.073% among 340,000; P14735; FAbeta-B cleavage, fluorescence polarization; 0% vehicle, 100% cell-free pure enzyme wells; activation, % at 5.96 µM;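 active = activation above the mean of all tested compounds plus 3 SD, set per screening campaign, cut at about 17% in these data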
BCLXL inh = inhibitors of human Bcl-xL. AID 2129. GST-Bcl-xL / FITC-Bim BH3 peptide fluorescence polarization. hit rate 0.7% among 320,000. inhibition, % at 10.9 µM;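 active = inhibition above the mean of all tested compounds plus 3 SD, cutoff set per campaign, cut at about 30% in these data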;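 also: inhibitors lower millipolarization by displacing the labeled peptide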
Target sequence (Q07817 whole entry, looked up): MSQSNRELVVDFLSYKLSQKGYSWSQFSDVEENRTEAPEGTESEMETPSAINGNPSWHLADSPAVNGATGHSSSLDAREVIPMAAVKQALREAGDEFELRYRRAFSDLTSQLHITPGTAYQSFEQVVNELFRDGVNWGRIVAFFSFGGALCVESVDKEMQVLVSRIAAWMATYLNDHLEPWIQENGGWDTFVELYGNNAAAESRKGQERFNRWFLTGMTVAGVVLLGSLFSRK
MEX-5 binding = C. elegans MEX-5 TCR-2 RNA binding activity; Q9XUB2; MEX-5/FITC-TCR2 RNA binding, fluorescence polarization; stronger effect = lower value; activity score (negative = inhibition of binding), % at 10 µM; hit rate 0.38% among 300,000;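 active = inhibition past about -25% in most replicates, and total fluorescence under double the plate's negative control median, limit read from the data; inconclusive = replicates evenly split on the limit, or fluorescence at least double controls; inactive = too little inhibition in most replicates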
MCL1 BIM primary = MCL1-BIM-BH3 interaction inhibition (human). inhibition, % at 10.9 µM. AID 2057. Q07820. hit rate 0.68% among 320,000. GST-MCL1 / FITC-Bim-BH3 fluorescence polarization;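 active = inhibition above the mean inhibition of all tested compounds plus 3 SD, set per campaign, cut at about 40% in these data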;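 also: higher means more loss of mP so more displacement of Bim peptide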
Target sequence (Q07820 whole entry, looked up): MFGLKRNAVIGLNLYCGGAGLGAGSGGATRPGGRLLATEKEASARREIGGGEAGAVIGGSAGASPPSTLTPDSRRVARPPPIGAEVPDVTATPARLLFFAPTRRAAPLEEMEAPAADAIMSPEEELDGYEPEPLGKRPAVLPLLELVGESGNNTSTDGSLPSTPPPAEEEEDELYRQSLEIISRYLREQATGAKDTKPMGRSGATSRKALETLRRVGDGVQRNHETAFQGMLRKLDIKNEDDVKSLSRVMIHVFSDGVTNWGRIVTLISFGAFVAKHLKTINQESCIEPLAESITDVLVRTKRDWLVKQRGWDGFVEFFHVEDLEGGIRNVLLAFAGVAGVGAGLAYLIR
BCLXL inh confirm = counter-screen for MCL1 inhibitors: confirmation of human Bcl-xL inhibitors; shares compounds with MCL1 BIM primary; GST-Bcl-xL / FITC-Bim BH3 peptide FP binding; inhibition, % at 10.9 µM; hit rate 54% among 1,700;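 active = inhibition above a cutoff equal to the mean inhibition of all tested compounds plus 3 SD, cut at about 30% in these data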
MCL1 BIM confirm = confirmation of human MCL1 and BIM-BH3 interaction inhibitors; shares compounds with MCL1 BIM primary; GST-MCL1 / FITC-Bim-BH3 fluorescence polarization; inhibition, % at 10.9 µM; hit rate 61% among 1,700;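 active = inhibition above the average of all tested compounds plus 3 SD, cut at about 40% in these data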
A number is an active result; n = inactive; u = inconclusive; x = not tested or not shown; + = active, no number.

SMILES	GLD-1 TGE inh	IDE inh	IDE act	BCLXL inh	MEX-5 binding	MCL1 BIM primary	BCLXL inh confirm	MCL1 BIM confirm
Nc1c(NCc2ccccc2)c(=O)[nH]c(=O)n1Cc1ccccc1	86.0	n	n	70.0	n	88.0	n	n
O=C(NC1CCCCCCC1)c1ccc2c(c1)OCO2	n	n	n	n	n	n	x	x
Cc1cc(-c2nc3c4c5c(sc4[nH]c(=O)n3n2)CCC5)c(C)o1	n	n	n	n	n	75.6	n	70.3
COc1ccccc1/C=c1\sc2nc(-c3ccco3)nn2c1=O	n	n	n	n	n	60.4	n	51.9
O=C(CCc1ccc(S(=O)(=O)N2CCOCC2)cc1)N/N=C/c1ccc(F)cc1F	n	n	n	n	n	n	x	x
COc1ccc(S(=O)(=O)Nc2ccc(C)c(S(=O)(=O)N3CCOCC3)c2)cc1[N+](=O)[O-]	x	x	n	x	x	x	x	x
CCCCC[C@@H](/C=C/C1C(=O)C=C[C@H]1C/C=C\CCCC(=O)OC)OC(C)=O (stereo not given in full)	x	x	n	x	x	x	x	x
O=C1Nc2ccccc2N(O)N1c1ccc(S(=O)(=O)N2CCCCCC2)cc1	n	n	n	n	n	n	x	x
Nc1c(C(=O)N/N=C/c2cccnc2)oc2nc(-c3ccco3)cc(-c3ccco3)c12	n	n	x	67.9	n	60.9	n	n
COc1ccc(OCC(=O)N/N=C/c2cccn2-c2cccc(C(=O)O)c2)cc1	x	x	n	x	x	x	x	x
CN(C)c1ccc(/C=N/N(CCO)C2=NS(=O)(=O)c3ccccc32)cc1	36	n	n	+	n	140	+	+
CCC(=O)Nc1ccc(C(=O)COC(=O)c2nc3nccc(C)n3n2)cc1	n	n	n	n	x	54	n	52
Nc1cccc(N2C(=O)c3cccc4c(N)ccc(c34)C2=O)c1	195.2	n	n	+	u	+	+	+
CCn1c(=O)[nH]c(=O)c2c(N)c(C(=O)c3cc(F)ccc3F)sc21	n	n	n	n	n	n	x	x
COc1ccc2ccccc2c1C(O)c1nccn1C (stereo not given)	145	n	21	173	n	+	164	197
CC(=O)NS(=O)(=O)c1ccc(NC(=O)CC(C)c2ccccc2)cc1 (stereo not given)	n	n	n	n	n	n	x	x
Cn1c(SCC(=O)Nc2nncs2)nnc1C1CC1	n	n	n	n	n	46.1	n	n
CCC(=O)Nc1sc2c(c1C(N)=O)CCN(Cc1ccccc1)C2	n	n	n	n	n	n	x	x
O=S1(=O)[C@H]2C[C@H](CO)O[C@@]2(CO)CN1Cc1ccc(-c2ccc(F)cc2)cc1	x	x	n	x	x	x	x	x
Cc1ccc(NC(=S)N/N=C2\CC(C)(C)Oc3ccc(O)cc32)cc1	n	n	n	n	n	n	x	x
COc1cccc(/C=c2\s/c(=C\C(=O)C(C)(C)C)[nH]c2=O)c1	n	n	n	n	n	n	x	x
NC(CO)C(=O)NNCc1ccc(O)c(O)c1O (stereo not given)	n	n	n	36.1	-33.4	71.8	36.7	60.7
CC(=O)Nc1ccc(NC(=O)C/C(C)=N/NC(=O)c2cccc3ccccc23)cc1	n	n	n	n	n	n	x	x
COC(=O)CCC(=O)OC1(C)C(=O)C2=COC(c3ccc(OC)cc3)=CC2=C(Br)C1=O (stereo not given)	n	n	x	33	n	56	32	57
CCOc1ccc2[nH]c3c(NCCO)ncnc3c2c1	x	x	n	x	n	x	x	x
SMILES	GLD-1 TGE inh	IDE inh	IDE act	BCLXL inh	MEX-5 binding	MCL1 BIM primary	BCLXL inh confirm	MCL1 BIM confirm
CSc1ccc(/C=N/Nc2nc(C)cc(=O)[nH]2)cc1	n	n	n	n	n	n	x	x
N=c1c(C(=O)NCc2ccco2)cc2c(=O)n3ccccc3nc2n1C1CCCC1	n	n	n	54.4	n	63.0	156.8	193.8
CSc1nc(N)nc(C(C)C)n1	n	n	n	n	n	66.4	n	n
CCOC(=O)c1ccc(Nc2nnc(C)c3ccccc23)cc1	n	n	n	n	n	n	x	x
O=[N+]([O-])c1ccc(S(=O)(=O)N2CCN(c3ccnc4cc(Cl)ccc34)CC2)cc1	n	n	n	n	n	n	x	x
Nc1ccc(-c2c3ccc(=O)cc-3oc3cc(O)ccc23)cc1C(=O)O	63.5	16.7	47.4	106.2	u	117.9	104.1	111.9
C1CCCN(c2nc3nonc3nc2N2CCCCCC2)CC1	n	n	n	n	n	n	x	x
Cc1ccc(NC(=O)CN2C(=O)N/C(=C/c3cccn3-c3ccc(C(=O)O)cc3)C2=O)cc1	n	n	n	n	x	79.1	41.3	85.1
COc1ccc(N(C)C(=O)Nc2ccc3nsnc3c2)cc1	x	x	n	x	n	x	x	x
Cc1nc2c3ccccc3nc(NNC(=O)CCC(=O)N3CCC(C)CC3)n2n1	n	n	n	n	n	n	x	x
COc1cccc(/C=N/NC(=S)Nc2cccc(C(=O)O)c2)c1O	n	n	n	n	n	56	n	72
CCN(CC(=O)NC(=O)Nc1ccccc1F)Cc1ccccc1	n	n	n	n	n	n	x	x
O=C(c1ccc(Cl)cc1)N1CCC(C(=O)N2CCN(c3ncccn3)CC2)CC1	n	n	n	n	x	n	x	x
COC(=O)CN(c1ccccc1C)S(C)(=O)=O	n	n	n	n	n	82.6	n	n
O=C(CSc1nc(-c2ccccc2)cc(=O)[nH]1)N1CCOCC1	n	n	n	n	n	48	n	n
CCCCC1=CC2=C(c3ccco3)C(=O)C(C)(OC(=O)c3ccc(OC)cc3)C(=O)C2=CN1C1CCCCC1 (stereo not given)	39.4	n	n	45.7	n	51.5	40.7	59.2
CSCC(C)N1CCC(n2nccc2NC(=O)CCCc2ccccc2)CC1 (stereo not given)	45.0	n	n	99.0	-64.1	108.1	98.9	118.6
NC(=O)c1cc2ccc(O)cc2oc1=NCc1ccccc1	94.8	n	n	129.4	u	151.2	170.4	198.6
COc1ccc(Cl)cc1N=Cc1c(O)c2ccccc2oc1=O	n	n	n	n	n	n	x	x
COc1cc(S(=O)(=O)N2CCN(C(=O)c3ccccc3)CC2)c(OC)cc1Br	n	n	n	n	n	n	x	x
COc1ccc(NC(=O)c2cccc(-c3ccc(O)cc3)c2)cn1	135	n	n	144	n	179	107	133
O=c1ccc2c(-c3ccccc3)c3ccc(O)cc3oc-2c1	75.1	n	51.5	105.6	u	109.7	118.8	120.6
CN1CCc2c(sc(/N=C/c3cccs3)c2C(N)=O)C1	n	n	n	n	n	n	x	x

Source: PubChem (several laboratories)
